Source: PubChem BioAssay
Only some compounds are listed: those with a hit (about 8.5% of all), similar ones and a draw of the others.
ALDH1A1 inh: blocks purified human ALDH1A1 activity; Purified ALDH1A1, NADH fluorescence, propionaldehyde substrate; P00352; hit rate 7.3% among 220,000; AID 1030; Potency, µM (titrated, usually from 75.3 µM), without a hit: at the top dose activity, negative = inhibition, usual class: inhibitors; active = well fitted inhibition curve with a large enough effect, not every such curve was filed as active; inconclusive = small, poorly fitted or top-dose-only effect, or another doubt; inactive = no such curve, though single readings can be large or run the other way;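 note: potency is the fitted concentration of half-maximal effect; plate controls were no enzyme wells and a reference inhibitor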
GoLoco inh red: RGS12 GoLoco-Gai1 interaction inhibition; Potency, µM (series often up to 61.6 µM), for inactives: top-dose activity, negative = inhibition, hits mostly inhibitors; hit rate 0.44% among 230,000; Gai1:RGS12 GoLoco peptide FP, rhodamine, 10 min; P63096; AID 880; active = well fitted inhibition curve with a large enough effect, not every such curve was filed as active; inactive = no such curve, though single readings can be large or run the other way; note: potency is the fitted concentration of half-maximal effect; nearly all actives have a fitted effect of over 30% in size
JMJD2E inh: inhibitors of human JMJD2E histone demethylase; Potency, µM (highest dose often 57.1 µM), inactives show at the highest dose activity change, negative = inhibition, actives largely listed as inhibitors; hit rate 1.6% among 230,000; JMJD2E catalytic domain, FDH-coupled NADH fluorescence (FDH is formaldehyde dehydrogenase);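 note: potency is the fitted concentration of half-maximal effect; 0% = wells with enzyme and -100% = buffer wells without enzyme; nearly all actives have a fitted effect of over 50% in size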
Target sequence (B2RXH2 1-337 limits assumed): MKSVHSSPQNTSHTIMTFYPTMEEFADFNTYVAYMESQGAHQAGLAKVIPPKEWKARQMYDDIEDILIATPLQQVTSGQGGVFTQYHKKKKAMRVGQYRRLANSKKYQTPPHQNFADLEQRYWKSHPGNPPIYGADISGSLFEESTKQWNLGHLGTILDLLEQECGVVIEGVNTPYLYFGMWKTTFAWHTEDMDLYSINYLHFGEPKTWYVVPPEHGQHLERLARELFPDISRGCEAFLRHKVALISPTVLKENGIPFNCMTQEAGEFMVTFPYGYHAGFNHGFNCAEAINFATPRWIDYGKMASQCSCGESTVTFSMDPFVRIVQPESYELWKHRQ
Sfp PPTase inh: inhibitors of Bacillus subtilis Sfp phosphopantetheinyl transferase; Biochemical Sfp PPTase activity, qHTS; hit rate 3.5% among 310,000; AID 1490; Potency, µM, for inactives: largest response in the series, negative = inhibition, hits mostly inhibitors; Q9F4F7;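 note: the enzyme is Sfp with the accession as filed and its product quenches rhodamine fluorescence; potency is the fitted concentration of half-maximal effect; 0% = enzyme reaction without inhibitor and -100% = no enzyme wells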
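Buffer: 50 mM Hepes-Na pH 7.6, 10 mM MgCl2, 0.01% Nonidet P-40, 0.01% BSA. Enzyme 15 nM, pre-exposed to compound 15 min; substrates then added and fluorescence change tracked over 30 min.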
Coupling enz: coupling enzyme interference in Giardia aldolase counter-screen. activity change, negative = inhibition, % at 58.2 µM, hits read low. hit rate 0.67% among 290,000. AID 2472. coupling enzyme system counterscreen, AmpLite Red fluorescence; in the data active = activity change below about -30%
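Counterscreen of the coupled detection system alone, without aldolase: glyceraldehyde-3-phosphate coupling enzymes plus AmpLite Red readout. Compounds at 57.5 uM final, 10 min RT preincubation, 20 min RT reaction, fluorescence 525/598 nm.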
NPSR antag: blocks cAMP signaling of the human neuropeptide S receptor; Potency, µM (top dose mostly 38.3 µM), for inactives: at the highest dose activity change, negative = inhibition, most hits filed as inhibitors; hit rate 1% among 220,000; CHO-NPSR cells, cAMP TR-FRET, antagonist mode; note: potency is the fitted concentration of half-maximal effect; nearly all actives have a fitted effect of over 50% in size
Target sequence (Q6W5P4 whole entry, looked up): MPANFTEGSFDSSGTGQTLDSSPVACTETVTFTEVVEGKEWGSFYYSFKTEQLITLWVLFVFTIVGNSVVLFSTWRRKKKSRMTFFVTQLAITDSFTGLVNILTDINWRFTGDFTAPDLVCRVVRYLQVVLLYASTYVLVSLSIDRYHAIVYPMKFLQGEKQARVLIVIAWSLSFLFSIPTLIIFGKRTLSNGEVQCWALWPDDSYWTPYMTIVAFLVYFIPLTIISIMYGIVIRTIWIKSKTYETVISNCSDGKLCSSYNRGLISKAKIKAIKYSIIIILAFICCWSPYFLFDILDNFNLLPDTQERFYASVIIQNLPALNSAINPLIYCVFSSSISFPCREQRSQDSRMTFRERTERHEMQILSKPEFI
* = called active by the depositor; ? = inconclusive; / = not tested or not shown; [ ] = remark or other dose. Unless noted, calls come from the whole dose curve; as a rule, active = well fitted curve in the direction sought with a large enough effect; inconclusive = small, poorly fitted or top-dose-only effect, or another doubt; inactive = no such curve, though single readings can be large; an effect the other way counts as inactive or inconclusive. Unless noted, % is set by controls: 0 for no effect and ±100 for the full control effect.

SMILES	ALDH1A1 inh	GoLoco inh red	JMJD2E inh	Sfp PPTase inh	Coupling enz	NPSR antag
CN1C=C/C(=C\c2cc[n+](C)c3ccccc23)c2ccccc21	?	-19%	4µM*	10%	-62*	13µM*
N/C(=N\c1nc(CSc2nnnn2-c2ccccc2)cc(=O)[nH]1)Nc1ccccc1	5µM*	12%	-27%	-17%	-16	-16%
CC(C)OC(=O)CSc1nnc(-c2cnccn2)n1Cc1ccco1	-3%	7%	4%	-6%	3	-2%[46.1 µM]
CCOC(=O)c1sc(NC(=O)/C=C/c2cnn(CC)c2C)c(C(=O)OCC)c1C	?	10%	?	25µM*	-1	-13%[46.1 µM]
S=c1[nH]nc(C2(c3ccccc3)CCCC2)o1	/	12%	-4%	-13%	3	0%
COc1cccc(/C=N/NC(=O)C(C)n2nc(C)c([N+](=O)[O-])c2C)c1O (configuration not stated)	16%	2%	14µM*	16%	1	13%
O=[N+]([O-])c1ccc(O)c(/C=N/n2cnnc2)c1	20µM*	-4%	-11%	0%	7	13%
CC1(C)C2CC[C@]1(C)[C@@H](O)C2	/	/	/	13%	/	/
CCNc1nc(NC(C)C)nc(N(C#N)CCOc2ccc(Cl)cc2Cl)n1	-1%	8%	?	-2%	-3	10µM*
O=C(c1ccccc1Cl)N1CCC(c2nc3c(nnn3Cc3ccco3)c(=O)[nH]2)CC1	28µM*	-1%	-5%	-3%	5	2%[46.1 µM]
COc1ccc(Br)cc1CN1CCSCC1	/	/	/	-8%	1	/
Cc1cc(NC(=O)CN2CCN(S(=O)(=O)c3ccc(Cl)cc3)CC2)no1	7%	8%	-2%	17%	4	-1%[46.1 µM]
Cc1cccc(C)c1OCC(O)CNC(C)C (configuration not stated)	-15%	0%	-1%	6%	-3	-13%[46.1 µM]
O=C(NCCc1ccccc1)C1CC(=O)N(C2CCCCC2)C1 (configuration not stated)	/	/	/	16%	-23	/
NC[C@H](O)c1ccc(O)c(O)c1	5%	12%	10µM*	?	-40*	10%[46.1 µM]
Cc1ccccc1OCC(=O)O/N=C(\N)Cc1cccs1	7.1µM*	13%	?	-10%	1	-15%[46.1 µM]
CN(C)c1ccc(C2N([C@H](C#N)c3ccc(N(C)C)cc3)CCCN2[C@@H](C#N)c2ccc(N(C)C)cc2)cc1 (some centres not stated)	1µM*	3%[14.2 µM]	/	/	/	/
Cc1cc(N2CCN(c3ccc(C(F)(F)F)cc3[N+](=O)[O-])CC2)c2ccccc2n1	/	/	/	71µM*	-1	/
COc1ccc(CCN2CC(C(=O)N3CCCCCC3)CCC2=O)cc1 (configuration not stated)	/	/	/	13%	/	/
O=C(/C=C/c1ccco1)NC(=S)Nc1nc(-c2ccc3ccccc3c2)cs1	-8%	12%	?	7%	-1	1.3µM*
O=C(COC(=O)c1ccccc1Br)Nc1cc(S(=O)(=O)N2CCOCC2)ccc1N1CCCC1	-9%	6%	-12%	-3%	2	-24%
CCCCCCCCS(=O)c1sc2nc(C)cc(C)c2c1N (configuration not stated)	?	-6%	?	45µM*	4	-6%[46.1 µM]
O=S(=O)(Nc1cc(Sc2cccc3cccnc23)c(O)c2ccccc12)c1ccccc1	?	-10%	28µM*	10µM*	-55*	-6%
Cc1ccc(C(=O)NC2CCN(CC(=O)Nc3ccccc3Cl)CC2)cc1	/	/	/	13%	2	/
Cc1cc(-c2csc(NCc3ccccc3)n2)c(C)n1C	20µM*	86%	28µM*	?	-8	-5%
SMILES	ALDH1A1 inh	GoLoco inh red	JMJD2E inh	Sfp PPTase inh	Coupling enz	NPSR antag
COc1ccc(C(=O)NCCCNC(=O)c2ccccn2)cc1	/	/	/	-1%	4	/
CCN(CC)CCNC(=O)/C(=C/c1cn(C)c2ccccc12)NC(=O)c1ccc(OC)c(OC)c1	19%	10%	-7%	8%	0	6%
CSc1ccccc1NC(=O)c1cc(-c2cccnc2)nc2ccc(Br)cc12	0%	15%	-3%	45µM*	3	-16%
OC(COCCOc1ccc(Br)cc1)CN1CCCCC1 (configuration not stated)	-14%	-11%	0%	-1%	-2	27%
COC(=O)C1CCN(C(=O)C2CCC(=O)N(CCc3cccc(F)c3)C2)CC1 (configuration not stated)	/	/	/	6%	/	/
COc1ccc(S(=O)(=O)/N=C2/C=CC(=O)C(C)=C2C)cc1	-11%	-17%	-12%	79µM*	-11	2%[46.1 µM]
COc1ccc(OCc2cc(C(=O)N3CCOCC3)no2)c(Cl)c1	/	/	/	7%	-3	/
O=C(NCc1cccnc1)c1cccs1	2%	5%	-1%	12%	1	6%
COC(=O)c1sccc1NC(=O)CSc1ccc(Cl)cc1	26%	12%	3%	4%	-6	?
COc1cccc(-n2c([S-])c(C(=O)Nc3ccc(S(=O)(=O)N4CCOCC4)cc3)[n+]3cc(C(N)=O)ccc23)c1	?	24%	14µM*	0%	-11	26%
O=C(c1cnn2c(C(F)(F)F)cc(-c3cccs3)nc12)N1CCCC1	/	11%	?	-20%	1	-26%
CN1CCN(CCCNc2c(C=O)c(=O)[nH]c3ccccc23)CC1	/	/	/	13%	0	/
O=C(c1ccccc1)c1coc2c1C(=O)c1ccccc1C2=O	20µM*	1%	0%	?	-21	?
CC(=O)N1CCN(CC(=O)Nc2ccccc2Sc2ccc(Cl)cc2)CC1	?	-7%	-2%	-2%	-1	-1%
COc1ccc(-n2c(Cc3cccn3C)nnc2SCC(=O)Nc2cccc(OC)c2)cc1	?	10%	-6%	-12%	3	-4%
CC(C)c1ccc(/C=N/NC(=O)c2nnn(-c3nonc3N)c2CN(C)C2CCCCC2)cc1	/	/	/	20%	1	/
O=S(=O)(Nc1nccs1)c1ccc(NS(=O)(=O)c2cccs2)cc1	18µM*	6%	-3%	-3%	3	-5%[46.1 µM]
CCc1nn(CC(=O)NCCN2CCN(C)CC2)c(=O)c2cc3c(OC)cccc3n12	/	/	/	6%	0	/
CCOc1ccc(/C=N/N(C)c2ccccc2)cc1OC	7.9µM*	-1%	-5%	-11%	0	-23%[46.1 µM]
CNc1ccc(Cl)nn1	-1%	8%	-27%	14%	0	12%
